The subject of assay [1] is HaCat. Put plainly: Cytotoxic Profiling of Annotated Libraries Using Quantitative High-Throughput Screening (AID 1296008). Also: nearly all actives have a fitted effect of over 60% in size. Conditions: Five cell lines viability, CellTiter-Glo ATP luminescence, 48-72 h; max response: hits give low values. In a few lines: (§1)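 Cells exposed to compounds for 48 or 72 hr at 37 degrees Celsius. Viability read as ATP-coupled luminescence with CellTiter-Glo after 10 min at room temperature.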

The test system of the next assay is KB-3-1. The assay is described as above. Conditions: Five cell lines viability, CellTiter-Glo ATP luminescence, 48-72 h; max response: hits give low values. The essentials:
as §1
(ATP-based viability assays read luminescence as a measure of living cells.)

In assay [2] the test system is NIH3T3. Described as above. To be noted: Five cell lines viability, CellTiter-Glo ATP luminescence, 48-72 h; max response: hits give low values. In a few lines: as §1
A further assay relates to MCC-13. Description: qHTS assay to identify novel small-molecules to repurpose for Merkel cell carcinoma treatment (AID 1296009). Also: nearly all actives have a fitted effect of over 60% in size. To be noted: MCC and control cell lines, CellTiter-Glo viability, 72 h; series mostly up to 46 µM. In a few lines:
(§2)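 CellTiter-Glo luminescence after 72 hr compound exposure at 37 degree celsius gave cell viability. Libraries NPC and MIPE were run as 8- and 11-point dose responses; RLUs normalized to DMSO (negative) and no-cell (cytotoxicity) controls.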
On the technique in general: Quantitative high-throughput screening tests each substance at several concentrations.

Another assay concerns MCC-26. Described as above. Conditions: MCC and control cell lines, CellTiter-Glo viability, 72 h; series mostly up to 46 µM. In a few lines:
as §2

The subject of the next assay is MKL-1. The assay is described as above. Conditions: MCC and control cell lines, CellTiter-Glo viability, 72 h; series mostly up to 46 µM. The essentials: as §2
The next assay relates to MKL-2. Described as above. To be noted: MCC and control cell lines, CellTiter-Glo viability, 72 h; series mostly up to 46 µM. The essentials:
as §2

Another assay relates to UISO. The description is as above. To be noted: MCC and control cell lines, CellTiter-Glo viability, 72 h; series mostly up to 46 µM. In a few lines:
as §2

The test system of the next assay is WaGa. The description is as above. To be noted: MCC and control cell lines, CellTiter-Glo viability, 72 h; series mostly up to 46 µM. In a few lines:
as §2

For assay [3], the system named is NIH3T3. Described as above. To be noted: MCC and control cell lines, CellTiter-Glo viability, 72 h; at 44.8 µM (top of the series) unless noted. The essentials:
as §2

The test system of the next assay is C33A. Description: Primary qHTS to identify gynecologic anti-cancer compounds using libraries of approved drugs and bioactive compounds (AID 1345084). Also: nearly all actives have a fitted effect of over 55% in size. Conditions: Gynecologic cancer cell panel viability, ATPlite luminescence, 48 h; series mostly up to 57.5 µM. In a few lines:
(§3)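 ATP-based viability (ATPlite), 1,000 cells/well, 16 h pre-incubation, 48 h compound at 37 C, 5% CO2, 15 min RT before read.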

The subject of the next assay is CASKI. Described as above. Conditions: Gynecologic cancer cell panel viability, ATPlite luminescence, 48 h; series mostly up to 57.5 µM. In a few lines: as §3
In the next assay the test system is Es-2. The description is as above. Conditions: Gynecologic cancer cell panel viability, ATPlite luminescence, 48 h; series mostly up to 57.5 µM. The essentials: as §3
A further assay deals with HeLa. Described as above. To be noted: Gynecologic cancer cell panel viability, ATPlite luminescence, 48 h; series mostly up to 57.5 µM. The essentials:
as §3

The subject of assay [4] is Hek293T. The assay is described as above. Conditions: Gynecologic cancer cell panel viability, ATPlite luminescence, 48 h, control line for the selectivity index; series mostly up to 57.5 µM. In a few lines:
as §3

The test system of a further assay is JEG-3. The description is as above. Conditions: Gynecologic cancer cell panel viability, ATPlite luminescence, 48 h; series mostly up to 57.5 µM. The essentials:
as §3

The subject of another assay is OV90. Described as above. Conditions: Gynecologic cancer cell panel viability, ATPlite luminescence, 48 h; series mostly up to 57.5 µM. The essentials: as §3
Assay [5] relates to HACAT. Put plainly: qHTS assay to identify novel small-molecules to repurpose for Merkel cell carcinoma treatment (AID 1296009). Also: nearly all actives have a fitted effect of over 60% in size. Conditions: MCC and control cell lines, CellTiter-Glo viability, 72 h; series mostly up to 44.8 µM. In a few lines:
as §2

Assay [6] concerns HEK293T. The assay is described as above. Conditions: MCC and control cell lines, CellTiter-Glo viability, 72 h; at 44.8 µM (top of the series) unless noted. In a few lines:
as §2

The subject of a further assay is CAOV3. Description: Primary qHTS to identify gynecologic anti-cancer compounds using libraries of approved drugs and bioactive compounds (AID 1345084). Also: nearly all actives have a fitted effect of over 55% in size. To be noted: Gynecologic cancer cell panel viability, ATPlite luminescence, 48 h; series mostly up to 57.5 µM. In a few lines:
as §3

Several values for one entry are separate records, joined by “and”; a condition that tells them apart may be missing. Equal values may be shown once. Inconclusive results are not listed. Values without a mark were called inactive. Activity calls are given as the source filed them. Calls follow the shape of the dose curve; as a rule, active = well fitted curve in the direction sought with a large enough effect; inconclusive = small, poorly fitted or top-dose-only effect, or another doubt; inactive = no such curve, though single readings can be large; an effect the other way counts as inactive or inconclusive.

The values that follow come from PubChem BioAssay (NCATS).
% is scaled to controls: 0 for no effect and ±100 for the full control effect; potency is read from the fitted curve at half-maximal effect.

`Nc1nc(-c2nn(Cc3ccccc3F)c3ncccc23)nc(N)c1N1CCOCC1`: the max response with HaCat [1] was -22.5%; in the assay with KB-3-1 it was 6.89%; in the assay on NIH3T3 [2] it was -10.6%. The Potency entry in the assay with MCC-13, in the assay with MCC-26, in the assay with MKL-1, with MKL-2, in the assay on UISO and in the assay with WaGa was “inactive” each time.
For the molecule `Clc1cccc(-n2nnnc2NCc2ccccc2Oc2ccccn2)c1Cl`, the max response with HaCat [1] was -3.03% and -4.47%; in the assay on KB-3-1 it was -10.9% and -7.38%. In addition, the outcome in the assay on NIH3T3 [2] and in the assay with NIH3T3 [3] was inactive. Further, the Potency result in the assay with MCC-13, in the assay on MCC-26, with MKL-1, with MKL-2, in the assay with UISO and in the assay on WaGa was “inactive” throughout. Also, the Potency entry in the assay on C33A, in the assay with CASKI, in the assay with Es-2, in the assay on HeLa, in the assay with Hek293T [4] and in the assay on JEG-3 was “inactive” each time. The Potency entry with OV90 is “inactive”.
Turning to `COc1ccc2c(OCc3nnc4ccc(-c5ccccc5)nn34)ccnc2c1`, the result in the assay on HaCat [1] and in the assay with HEK293T [6] was inactive. The max response in the assay with KB-3-1 was -1.11% and 9.78%; with NIH3T3 [2] it was -4.81% and -9.25%. The Potency entry in the assay with HACAT [5], with MCC-13, in the assay on MCC-26, in the assay with MKL-1, with MKL-2 and in the assay with UISO was “inactive” each time. Also, the Potency entry in the assay on WaGa, in the assay on C33A, in the assay with CAOV3, with CASKI, in the assay on Es-2 and with HeLa was “inactive” each time. For the same molecule, the Potency entry with Hek293T [4], in the assay with JEG-3 and in the assay with OV90 was “inactive” throughout.
With `CC(C)c1ccc(Cn2ccc3c4c(N)nc(NC5CC5)nc4ccc32)cc1`, the Potency is 37.2 µM (active) in the assay with HaCat [1]; 1.32 µM (active) with KB-3-1; 4.69 µM (active) in the assay on NIH3T3 [2]; 1.05 µM (active) in the assay on MCC-13; 16.6 µM (active) in the assay with MCC-26; 14.8 µM (active) in the assay on MKL-1. The Potency with MKL-2 was 4.18 µM (active); in the assay with UISO, 14.8 µM (active); in the assay on WaGa, 9.35 µM (active).
On to `Cc1cnc(-c2cnc(NCCNc3ccc(C#N)cn3)nc2-c2ccc(Cl)cc2Cl)[nH]1`, for which the molecule was called inactive in the assay with HaCat [1], in the assay with NIH3T3 [2] and in the assay on NIH3T3 [3]. In addition, in the assay with KB-3-1, the max response is -14.7% and -1.89%. For the same molecule, the Potency entry in the assay on HACAT [5], with MCC-26, with MKL-1, with MKL-2, in the assay with WaGa and in the assay on CAOV3 was “inactive” in each case. In addition, the Potency entry with CASKI, with Es-2 and in the assay with Hek293T [4] was “inactive” throughout.
Take `CC(C)(C)c1cc(NC(=O)Nc2ccc(-c3cn4c(n3)sc3cc(OCCN5CCOCC5)ccc34)cc2)no1`: the molecule was classed as inactive with HaCat [1], in the assay with NIH3T3 [2] and in the assay on NIH3T3 [3]. Also, the max response with KB-3-1 was 4.76% and -14.7%; with NIH3T3 [2], -25.4%. Besides, the Potency entry with HACAT [5], in the assay with MCC-13, in the assay with MCC-26, in the assay on MKL-1, in the assay with MKL-2 and with UISO was “inactive” each time. Further, the Potency result in the assay on WaGa, in the assay on C33A, in the assay on CASKI, in the assay with Es-2, with HeLa and in the assay on Hek293T [4] was “inactive” throughout. Also, the Potency result in the assay on JEG-3 and with OV90 was “inactive” each time.
With `COc1cccc(Nc2c(C(N)=O)cnc3c(C)cc(S(=O)(=O)c4cccc(C(=O)N(C)C)c4)cc23)c1`, the max response was 2.69% with HaCat [1]; -2.62% and -18.7% in the assay on KB-3-1; -0.878% in the assay on NIH3T3 [2]. For the same molecule, the Potency result in the assay with MCC-13, with MCC-26, in the assay on MKL-1, in the assay with MKL-2, in the assay on UISO and in the assay with WaGa was “inactive” throughout. Also, the Potency result in the assay on C33A, in the assay on CASKI, in the assay with Es-2, in the assay on HeLa, with Hek293T [4] and in the assay with JEG-3 was “inactive” each time. Moreover, the Potency entry with OV90 was “inactive”.
`CC1(C)O[C@@H]2C[C@@H]3[C@H]4C[C@@H](F)C5=CC(=O)C=C[C@]5(C)[C@@]4(F)[C@@H](O)C[C@]3(C)[C@]2(C(=O)CO)O1`: the max response is -6.44% in the assay on HaCat [1] and -12.4% with NIH3T3 [2]. The molecule was called inactive in the assay on KB-3-1. The Potency entry in the assay on MCC-13, in the assay with MCC-26, in the assay on MKL-1, in the assay with MKL-2, in the assay on UISO and in the assay on WaGa was “inactive” each time.
As to `CC(C)(C)c1cc(C(C)(C)C)c(NC(=O)c2c[nH]c3ccccc3c2=O)cc1O`, the result with HaCat [1], in the assay on NIH3T3 [2], in the assay on HEK293T [6] and with NIH3T3 [3] was inactive. Besides, the max response in the assay with KB-3-1 is -1.43%. Further, the Potency result in the assay on HACAT [5], with MCC-13, with MCC-26, with MKL-1, with MKL-2 and with UISO was “inactive” in each case. For the same molecule, the Potency result in the assay with WaGa is “inactive”.
On to `CC(=O)SC[C@@H](C)C(=O)N1CCC[C@H]1C(=O)N[C@@H](Cc1ccccc1)C(=O)O`, for which the max response with HaCat [1] is 1.63%; in the assay on KB-3-1, 2.35%; in the assay with NIH3T3 [2], 0.0761%. In the assay on HEK293T [6], the molecule was called inactive. Moreover, the Potency result in the assay on MCC-13, in the assay on MCC-26, in the assay on MKL-1, in the assay on MKL-2, in the assay with UISO and with WaGa was “inactive” throughout. The Potency result in the assay on C33A, in the assay on CAOV3, in the assay on CASKI, in the assay with Es-2, in the assay on HeLa and with Hek293T [4] was “inactive” throughout. The Potency result with JEG-3 and with OV90 was “inactive” in each case.
Consider `C#Cc1cccc(Nc2ncnc3cc(OC)c(OCCCCCCC(=O)NO)cc23)c1`, for which the Potency was 2.64 µM (active) and 6.51 µM (active) with HaCat [1]; 1.48 µM (active) and 4.11 µM (active) in the assay on KB-3-1; 13.2 µM (active) in the assay on NIH3T3 [2]; 16.6 µM (active) with MCC-13; 10.5 µM (active) in the assay with MCC-26; 0.935 µM (active) in the assay with MKL-1. The Potency in the assay on MKL-2 is 0.105 µM (active); in the assay with UISO it was 2.09 µM (active); with WaGa, 0.105 µM (active); in the assay on C33A, 3.55 µM (active); in the assay with CASKI, 6.31 µM (active); in the assay on Es-2, 10 µM (active). The Potency was 6.31 µM (active) in the assay with HeLa, 10 µM (active) in the assay on JEG-3 and 5.62 µM (active) in the assay with OV90.
Take `CCCNC(=O)Nc1ccc(Oc2ncnc3cc(OC)c(OC)cc23)cc1Cl`: the max response was 0.131% and 2.87% in the assay with HaCat [1]; 4.92% with KB-3-1; -7.41% and 0.662% in the assay with NIH3T3 [2]. For the same molecule, the molecule was called inactive in the assay with HEK293T [6]. Besides, the Potency result in the assay with MCC-13, in the assay on MCC-26, in the assay on MKL-1, in the assay on MKL-2, in the assay on UISO and in the assay with WaGa was “inactive” in each case. The Potency result in the assay on C33A, in the assay on CAOV3, with CASKI, with Es-2, in the assay on HeLa and in the assay on Hek293T [4] was “inactive” each time. Moreover, the Potency result in the assay on JEG-3 and in the assay on OV90 was “inactive” throughout.
